These assays gave more results; the selection is not random.
These compounds were tested against T1, Protein RecA (Mycobacterium tuberculosis) (UniProt P9WHJ3) (assay: M. tuberculosis H37Rv growth inhibition, dose response, strain H37Rv (AID 489010);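 also: whole Mycobacterium tuberculosis cells grown in culture and not purified RecA protein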).
T1 sequence (whole entry): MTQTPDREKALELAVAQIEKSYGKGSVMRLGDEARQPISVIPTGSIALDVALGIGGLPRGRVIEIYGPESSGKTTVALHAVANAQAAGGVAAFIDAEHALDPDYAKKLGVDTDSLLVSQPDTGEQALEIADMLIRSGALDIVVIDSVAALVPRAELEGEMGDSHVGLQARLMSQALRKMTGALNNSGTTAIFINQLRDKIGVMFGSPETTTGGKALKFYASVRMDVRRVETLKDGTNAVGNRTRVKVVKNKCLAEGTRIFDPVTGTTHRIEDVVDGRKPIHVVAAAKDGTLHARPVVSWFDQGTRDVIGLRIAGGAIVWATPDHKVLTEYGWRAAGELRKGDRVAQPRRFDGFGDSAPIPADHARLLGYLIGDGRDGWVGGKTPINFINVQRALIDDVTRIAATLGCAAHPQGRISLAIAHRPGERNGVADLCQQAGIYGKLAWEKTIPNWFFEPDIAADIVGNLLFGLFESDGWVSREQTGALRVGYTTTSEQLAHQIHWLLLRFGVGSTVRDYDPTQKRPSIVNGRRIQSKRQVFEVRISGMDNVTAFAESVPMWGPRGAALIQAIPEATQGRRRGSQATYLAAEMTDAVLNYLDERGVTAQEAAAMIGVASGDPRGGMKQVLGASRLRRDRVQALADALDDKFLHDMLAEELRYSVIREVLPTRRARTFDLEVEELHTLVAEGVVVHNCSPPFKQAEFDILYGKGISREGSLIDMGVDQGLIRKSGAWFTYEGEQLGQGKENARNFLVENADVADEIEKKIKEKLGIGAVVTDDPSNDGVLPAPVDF
Type: functional
In the case of O=C(Cc1ccccc1)c1c[nH]c(C(=O)C(Cl)(Cl)Cl)c1, the IC90 is reported as > 100 µM (active).
CC(=O)n1cc(N(C(=O)CCl)c2ccccc2)c2ccccc21 was tested, and the IC90 was 5.8 µM (active).
With CC1=NNC(=O)C1Cc1c(Cl)cccc1Cl (stereo not given) the IC90 was > 100 µM (active).
In the case of O=C(NC1=C(NC2CCS(=O)(=O)C2)C(=O)c2ccccc2C1=O)c1ccccc1 (stereo not given), the IC90 is reported as > 100 µM (active).
Cc1cc(C)cc(Cn2ncc(Cl)c(Cl)c2=O)c1 was tested, and the IC90 was 25.7 µM (active).
For O=C(CCl)N1c2ccccc2OCC1c1ccccc1 (stereo not given), the IC90 was 4.03 µM (active).
With CCC(C)[C@@H](NC(=O)OC(C)(C)C)c1nnc(S(=O)(=O)Cc2cccc(C)c2)o1 (stereo not given in full) the IC90 was > 100 µM (active).
For Cc1ccccc1-n1ncc2c([N+](=O)[O-])cc([N+](=O)[O-])cc21, the IC90 was 2.16 µM (active).
For CSc1nnc(NC(=O)c2nc(S(=O)(=O)Cc3ccccc3F)ncc2Cl)s1, the IC90 was > 100 µM (active).
With CSc1nnc(NC(=O)c2nc(S(=O)(=O)Cc3cccc(C)c3)ncc2Cl)s1 the IC90 was 44.7 µM (active).
With Cc1ccc(C)c(Sc2ccc(NC(=O)CCl)cc2)c1 the IC90 was > 100 µM (active).
In the case of Cc1oc2c(c1C(=O)NCc1cccnc1)C(=O)c1ccccc1C2=O, the IC90 is reported as < 0.2 µM (active).
With Cc1ccc(C(=O)OCn2ncc(Cl)c(Cl)c2=O)cc1 the IC90 was > 100 µM (active).
Cc1cc(C)c(S(=O)(=O)/N=C2\C=C(Nc3ccc(C(=O)O)cc3)C(=O)c3ccccc32)c(C)c1 was tested, and the IC90 was > 100 µM (active).
In the case of Fc1ccc(Oc2nc(-c3ccccc3)nnc2C(F)(F)F)cc1, the IC90 is reported as > 100 µM (active).
